# Records with an inconclusive call do not appear. The source made the active and inactive calls. Calls follow the shape of the dose curve; as a rule, active = well fitted activation curve with a large enough effect in the signal ratio in the repeat runs (not every such curve was filed as active); inconclusive = weak or mixed curves, or effect the other way; inactive = flat fitted curve, though single readings scatter; the % refers to the signal ratio.
# Molecular target: Estrogen receptor beta (Homo sapiens) (UniProt Q92731)
# Sequence (Q92731 whole entry, looked up): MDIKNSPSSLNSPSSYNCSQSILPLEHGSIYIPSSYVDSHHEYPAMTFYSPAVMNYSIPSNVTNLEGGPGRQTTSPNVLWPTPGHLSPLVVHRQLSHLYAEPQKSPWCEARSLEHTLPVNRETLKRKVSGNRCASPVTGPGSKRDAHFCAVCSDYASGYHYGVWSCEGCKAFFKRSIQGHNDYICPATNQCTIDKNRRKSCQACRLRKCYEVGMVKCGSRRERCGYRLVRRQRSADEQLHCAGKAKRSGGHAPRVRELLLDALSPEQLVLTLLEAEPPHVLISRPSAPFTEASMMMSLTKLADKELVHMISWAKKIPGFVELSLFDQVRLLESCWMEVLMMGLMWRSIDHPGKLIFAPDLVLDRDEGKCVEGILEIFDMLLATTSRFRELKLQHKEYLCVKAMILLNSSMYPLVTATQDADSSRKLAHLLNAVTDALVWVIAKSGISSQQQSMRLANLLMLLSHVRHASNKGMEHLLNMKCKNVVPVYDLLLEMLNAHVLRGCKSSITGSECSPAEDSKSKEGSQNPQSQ
# Test: qHTS assay to identify small molecule agonists of the estrogen receptor beta (ER-beta) signaling pathway (AID 1259377)
# Conditions: ER-beta-UAS-bla HEK293T, beta-lactamase FRET ratio, 16 h; series mostly up to 92.4 µM; activation: at the top concentration
# Excerpt: U.S. Tox21 Program National Center for Advancing Translational Sciences [NCATS] NIH Chemical Genomics Center [NCGC] U.S. Environmental Protection Agency [EPA] National Institutes of Environmental Health Sciences [NIEHS] National Toxicology Program [NTP] U.S. Food and Drug Administration [FDA] Tox21 Assay Overview: Estrogen receptor (ER), a nuclear hormone receptor, plays an important role in development, metabolic homeostasis and reproduction. Two subtypes of ER, ER-alpha and ER-beta, have similar expression patterns with some uniqueness in both types. Endocrine disrupting chemicals (EDCs) and their interactions with steroid hormone receptors like ER causes disruption of normal endocrine function. To identify the compounds that activate ER signaling, an ER beta-UAS-bla GripTite cell line (Life technologies, Madison, WI, USA) containing a beta-lactamase reporter gene under the control of an Upstream Activator Sequence (UAS) was used to screen Tox21 10K compound library.
# Tox21 Assay Protocol Summary: ER-beta-UAS-bla HEK293T cells were dispensed at 2,000 cells/5 uL of assay medium containing 2% charcoal stripped FBS per well into black wall/clear-bottom 1536-well plates using a Multidrop Combi (ThermoFisher Scientific, Waltham, MA) dispenser. After the assay plates were incubated at a 37C and 5% CO2 for 6 hr, 23 nL of compounds dissolved in DMSO, positive controls or DMSO only was transferred to the assay plate by a Pintool station (Kalypsys, San Diego, CA). The plates were incubated at 37C and 5% CO2 for 16 hr. Then 1 uL of LiveBLAzerTM B/G FRET substrate was added using a BioRAPTR FRD (Flying Reagent Dispenser, Aurora Discovery, San Diego, CA). After the plates were incubated at room temperature for 2 hours, fluorescence intensity was measured by an Envision plate reader (PerkinElmer, Shelton, CT).
# % is scaled to controls: 0 for no effect and ±100 for the full control effect; potency is read from the fitted curve at half-maximal effect.
SMILES,activation,Potency
COc1cc2nc(N3CCN(C(=O)c4ccco4)CC3)nc(N)c2cc1OC,-0.974% [at 19 µM] (inactive),–
COc1cccc(OC)c1C(=O)O,-2.51% (inactive),–
CCCCOC(=O)CC,0.95% (inactive),–
C=Cc1cccc(C)c1,–,inactive
O=C1CCc2cc(OCCCCc3nnnn3C3CCCCC3)ccc2N1,-4.77% [at 42.5 µM] (inactive),–
Cc1ccc(O)c(O)c1,-1.32% (inactive),–
CC(=O)c1ccc(C(C)=O)cc1,8.75% (inactive),–
CN(C)[C@@H](CCOc1cccc2ccccc12)c1ccccc1,-6.46% [at 42.5 µM] (inactive),–
CC(CO)Oc1ccccc1 (stereo not given),-0.281% (inactive),–
CC(=O)Oc1cc2c(s1)CCN(C(C(=O)C1CC1)c1ccccc1F)C2 (stereo not given),0.766% [at 42.5 µM] (inactive),–
c1ccc(C(O[C@@H]2CCCN(CCc3ccc4c(c3)OCO4)C2)c2ccccc2)cc1,-4.64% (inactive),–
Nc1ccc(NCCO)c([N+](=O)[O-])c1,5.26% (inactive),–
O=C(O)Cc1ccccc1Nc1c(Cl)cccc1Cl,–,inactive
Oc1cc(Cl)cc(Cl)c1Cl,-2.92% (inactive),–
CC(C)Cn1cnc2c(N)nc3ccccc3c21,4.64% [at 19 µM] (inactive),–
O=C(/C=C/c1ccccc1)OC/C=C/c1ccccc1,0.999% (inactive),–
CCCCOC(=O)CO,-0.358% (inactive),–
CCO[Si](OCC)(OCC)OCC,-0.526% (inactive),–
CC(C(=O)O)c1ccc2c(c1)[nH]c1ccc(Cl)cc12 (stereo not given),4.73% [at 42.5 µM] (inactive),–
CCN(CC)C(=O)c1cc(S(=O)(=O)Cc2ccccc2)c(N2CCC(c3ccccc3)CC2)cc1N(CC)CCN(C)C,-7.82% [at 42.5 µM] (inactive),–

SMILES,activation,Potency
C#C[C@]1(OC(C)=O)CC[C@H]2[C@@H]3CCC4=C/C(=N/O)CC[C@@H]4[C@H]3CC[C@@]21CC,-5.81% [at 42.5 µM] (inactive),–
CC1=Nc2ccccc2C1(C)C,0.417% (inactive),–
CCOC(=O)c1ccc(C2CCC(NC[C@H](O)COc3ccc(O)c(NS(C)(=O)=O)c3)CC2)cc1 (stereo not given in full),-9.23% (inactive),–
O=S(=O)(O)c1ccccc1/C=C/c1ccc(-c2ccc(/C=C/c3ccccc3S(=O)(=O)O)cc2)cc1,–,39.1 µM (active)
CC(CCc1ccccc1)NCC(O)c1ccc(O)c(C(N)=O)c1 (stereo not given),-4.65% (inactive),–
O[C@@H]([C@H](O)[C@H](O)CBr)[C@H](O)CBr,-0.193% (inactive),–
C#C[C@]1(O)CC[C@H]2[C@@H]3[C@H](C)CC4=C(CCC(=O)C4)[C@H]3CC[C@@]21C,–,0.188 µM (active)
OC1CCC(C2CCCCC2)CC1 (stereo not given),10.4% (inactive),–
CCCC(=O)OCCc1ccccc1,-2.13% (inactive),–
Sc1nc2ccccc2s1,-3.49% (inactive),–
C=CCn1c(=O)n(CC=C)c(=O)n(CC=C)c1=O,-3.32% (inactive),–
S=C([S-])NCCNC(=S)[S-].S=C([S-])NCCNC(=S)[S-].[Mn+2].[Zn+2],6.57% [at 42.5 µM] (inactive),–
CN(C)Cc1cc(C(C)(C)C)c(O)c(C(C)(C)C)c1,0.575% (inactive),–
Cc1cc(C(C#N)c2ccc(Cl)cc2)c(Cl)cc1NC(=O)c1cc(I)cc(I)c1O (stereo not given),-7.17% [at 42.5 µM] (inactive),–
C[Si](Cl)(c1ccccc1)c1ccccc1,1.07% (inactive),–
O=C(/C=C/c1ccc(O)c(O)c1)O[C@@H](C(=O)O)[C@@H](OC(=O)/C=C/c1ccc(O)c(O)c1)C(=O)O,-0.846% (inactive),–
O=c1[nH]c(=O)n([C@H]2C[C@H](O)[C@@H](CO)O2)cc1F,-7.45% [at 42.5 µM] (inactive),–
O=C1C(c2[nH]c3ccc(S(=O)(=O)O)cc3c2O)=Nc2ccc(S(=O)(=O)O)cc21,-0.165% (inactive),–
O=C(O)CCN(C1(C(=O)NO)CCCC1)S(=O)(=O)c1ccc(Oc2ccc(F)cc2)cc1,-4.13% (inactive),–
Cc1cccc(C)c1NC(=O)c1ccc(N)cc1,6.18% [at 42.5 µM] (inactive),–

# From PubChem BioAssay (Tox21)
